Data on nine compounds can be found in PubChem BioAssay.

The source made the active and inactive calls.

Experiment [1] can be described thus: small molecules captured by biotinylated probe aFSTL3 – biochemical, small-molecule microarray, fluorescence 635/667, stem cell growth factor project, primary screen (AID 1064).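 Also: measures binding of the biotinylated anti-FSTL3 antibody to printed compounds.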 Conditions: higher = more signal.
A short description of experiment [2]: binders from COS7 lysate, DM2A8 probe, primary screen, torsin A project, cell lysate, small-molecule microarray, fluorescence 635/667 (AID 1065). Conditions: higher = more signal, COS7 lysate expressing mutant human TOR1A.
Experiment [3] can be described thus: small molecules captured by biotinylated probe aFGF2 – biochemical, small-molecule microarray, fluorescence 635/667, stem cell growth factor project, primary screen (AID 1067).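 Also: measures binding of biotinylated aFGF2 protein to printed compounds on slides; z-score merges feature fluorescence and signal-to-noise across triplicate slides.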 Conditions: higher = more signal.
Experiment [4] is described as follows: small molecules captured by biotinylated probe aFGF10 – biochemical, small-molecule microarray, fluorescence 635/667, stem cell growth factor project, primary screen (AID 1071).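 Also: score merges 667 nm spot intensity and signal to noise from triplicate slides.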 Conditions: higher = more signal.
Experiment [5] deals with Neurogenic locus notch homolog protein 2 (Homo sapiens) (UniProt Q04721). The experiment can be described thus: small molecules binding Notch2 protein – biochemical, small-molecule microarray, 635 nm fluorescence, stem cell growth factors, primary screen (AID 1073). Conditions: higher = more signal.
Experiment [6] has as its target Pro-neuregulin-1, membrane-bound isoform (Homo sapiens) (UniProt Q02297). Briefly: small molecules binding neuregulin-1 protein – biochemical, small-molecule microarray, fluorescence 635/667, psychiatric disease protein project, primary screen (AID 1075).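 Also: score combines 667 nm spot fluorescence with signal to noise.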 Conditions: NRG1 binding, 635 nm fluorescence, higher = more signal.
Experiment [7] concerns Neuregulin-1 EGF-like domain. The experiment can be described thus: small molecules binding NRG1 EGF domain – biochemical, small-molecule microarray, 635 nm fluorescence, primary screen (AID 1081).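 Also: binding of the protein to compounds printed on small-molecule microarray slides.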 Conditions: higher = more signal.
A short description of experiment [8]: FRG1 expression reporter modulators in myotubes – cell-based, C2C12 myotubes, firefly/Renilla luciferase, luminescence, FRG1 inhibition for FSHD, primary screen (AID 1084). Conditions: FRG1 promoter luciferase, higher = more signal, called active from +8 up or from −8 down.
A short description of experiment [9]: small molecules captured by biotinylated probe aFST – biochemical, small-molecule microarray, fluorescence 635/667, stem cell growth factor project, primary screen (AID 1086).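 Also: score merges 667 nm fluorescence with signal-to-noise of each printed compound spot.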 Conditions: higher = more signal.
Experiment [10] in a line: binders of probe aHhip on microarray, primary screen, stem cell growth factor project, biochemical, small-molecule microarray, fluorescence 635/667 (AID 1087).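 Also: score merges spot fluorescence at 667nm with spot signal to noise ratio.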 Conditions: higher = more signal.
In experiment [11] the test system is PRMT1 (protein arginine N-methyltransferase 1). Briefly: small molecules binding arginine methyltransferase PRMT1 – biochemical, small-molecule microarray, 635 nm fluorescence, primary screen (AID 1088).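 Also: binding of Prmt1 protein to compounds spotted on small-molecule microarray slides.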 Conditions: higher = more signal.
A short description of experiment [12]: growth effects on S. cerevisiae YJM789 – YJM789 clinical isolate, OD600, 24 h, basal, primary screen (AID 1089).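 Also: growth of clinical yeast isolate S. cerevisiae YJM 789 seeded 1000 cells per well; test concentration not given here.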 Conditions: higher = more signal, called active from +8 up or from −8 down.
Experiment [13] can be described thus: S. pombe growth modifiers, basal conditions – strain 972, OD600, 24 h, no modulator, primary screen (AID 1090).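 Also: basal condition with compound alone and no growth modifier present; test concentration not given here.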 Conditions: S. pombe 972 growth, higher = more signal, called active from +8 up or from −8 down.
The nature of experiment [14]: budding yeast growth modifiers under rapamycin – strain BY4716, OD600, 96 h, primary screen (AID 1091). Also: test concentration not given here. Conditions: S. cerevisiae BY4716 + rapamycin, higher = more signal, called active from +8 up or from −8 down.
Experiment [15] concerns the target Torsin-1A-interacting protein 2 (Homo sapiens) (UniProt Q8NFQ8). The experiment can be described thus: small molecules binding lysate-expressed LULL1 – cell lysate, human LULL1 lysate, 635/667 nm fluorescence, primary screen (AID 1092).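 Also: probe is lysate of COS7 cells overexpressing human LULL1; score merges per-feature 667 nm fluorescence with signal-to-noise.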 Conditions: small-molecule microarray, hLULL1 lysate binding, 635 nm fluorescence; higher = more signal.
Experiment [16] in a line: optical density change of DRC41 E. coli – strain DRC41, OD650, 24 h, E. coli filamentation project, primary screen (AID 1093).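 Also: MC1000 strain lacking acrAB efflux and sulA so SOS filamentation is blocked; test concentration not given here.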 Conditions: E. coli DRC41 growth, higher = more signal, called active from +8 up or from −8 down.
Experiment [17] can be described thus: probe aLefty2 binding to arrayed compounds – biochemical, biotinylated probe, 635/667 nm fluorescence, primary screen (AID 1094).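 Also: score merges spot fluorescence near 667 nm with spot signal-to-noise ratio.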 Conditions: small-molecule microarray, higher = more signal.
For experiment [18], the system named is Noggin (protein binding on small-molecule microarray). Briefly: small molecules binding Noggin protein – biochemical, 635/667 nm fluorescence, primary screen (AID 1095).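 Also: score merges 667 nm feature fluorescence with signal to noise over triplicate slides.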 Conditions: 635 nm fluorescence, higher = more signal.
The target in experiment [19] is Neurogenic locus notch homolog protein 3 (Homo sapiens) (UniProt Q9UM47). Briefly: small molecules binding NOTCH3 protein – biochemical, 635/667 nm fluorescence, primary screen (AID 1096). Conditions: small-molecule microarray, 635 nm fluorescence, higher = more signal.
Experiment [20] can be described thus: probe aEGFR binding to arrayed compounds – biochemical, biotinylated probe, 635/667 nm fluorescence, primary screen (AID 1097).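 Also: probe is a biotinylated anti-EGFR antibody binding compounds printed on slides; score combines fluorescence near 667 nm and signal to noise of each spot.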 Conditions: small-molecule microarray, higher = more signal.

Chain of Neurogenic locus notch homolog protein 3 (Homo sapiens) (Q9UM47 whole entry, looked up): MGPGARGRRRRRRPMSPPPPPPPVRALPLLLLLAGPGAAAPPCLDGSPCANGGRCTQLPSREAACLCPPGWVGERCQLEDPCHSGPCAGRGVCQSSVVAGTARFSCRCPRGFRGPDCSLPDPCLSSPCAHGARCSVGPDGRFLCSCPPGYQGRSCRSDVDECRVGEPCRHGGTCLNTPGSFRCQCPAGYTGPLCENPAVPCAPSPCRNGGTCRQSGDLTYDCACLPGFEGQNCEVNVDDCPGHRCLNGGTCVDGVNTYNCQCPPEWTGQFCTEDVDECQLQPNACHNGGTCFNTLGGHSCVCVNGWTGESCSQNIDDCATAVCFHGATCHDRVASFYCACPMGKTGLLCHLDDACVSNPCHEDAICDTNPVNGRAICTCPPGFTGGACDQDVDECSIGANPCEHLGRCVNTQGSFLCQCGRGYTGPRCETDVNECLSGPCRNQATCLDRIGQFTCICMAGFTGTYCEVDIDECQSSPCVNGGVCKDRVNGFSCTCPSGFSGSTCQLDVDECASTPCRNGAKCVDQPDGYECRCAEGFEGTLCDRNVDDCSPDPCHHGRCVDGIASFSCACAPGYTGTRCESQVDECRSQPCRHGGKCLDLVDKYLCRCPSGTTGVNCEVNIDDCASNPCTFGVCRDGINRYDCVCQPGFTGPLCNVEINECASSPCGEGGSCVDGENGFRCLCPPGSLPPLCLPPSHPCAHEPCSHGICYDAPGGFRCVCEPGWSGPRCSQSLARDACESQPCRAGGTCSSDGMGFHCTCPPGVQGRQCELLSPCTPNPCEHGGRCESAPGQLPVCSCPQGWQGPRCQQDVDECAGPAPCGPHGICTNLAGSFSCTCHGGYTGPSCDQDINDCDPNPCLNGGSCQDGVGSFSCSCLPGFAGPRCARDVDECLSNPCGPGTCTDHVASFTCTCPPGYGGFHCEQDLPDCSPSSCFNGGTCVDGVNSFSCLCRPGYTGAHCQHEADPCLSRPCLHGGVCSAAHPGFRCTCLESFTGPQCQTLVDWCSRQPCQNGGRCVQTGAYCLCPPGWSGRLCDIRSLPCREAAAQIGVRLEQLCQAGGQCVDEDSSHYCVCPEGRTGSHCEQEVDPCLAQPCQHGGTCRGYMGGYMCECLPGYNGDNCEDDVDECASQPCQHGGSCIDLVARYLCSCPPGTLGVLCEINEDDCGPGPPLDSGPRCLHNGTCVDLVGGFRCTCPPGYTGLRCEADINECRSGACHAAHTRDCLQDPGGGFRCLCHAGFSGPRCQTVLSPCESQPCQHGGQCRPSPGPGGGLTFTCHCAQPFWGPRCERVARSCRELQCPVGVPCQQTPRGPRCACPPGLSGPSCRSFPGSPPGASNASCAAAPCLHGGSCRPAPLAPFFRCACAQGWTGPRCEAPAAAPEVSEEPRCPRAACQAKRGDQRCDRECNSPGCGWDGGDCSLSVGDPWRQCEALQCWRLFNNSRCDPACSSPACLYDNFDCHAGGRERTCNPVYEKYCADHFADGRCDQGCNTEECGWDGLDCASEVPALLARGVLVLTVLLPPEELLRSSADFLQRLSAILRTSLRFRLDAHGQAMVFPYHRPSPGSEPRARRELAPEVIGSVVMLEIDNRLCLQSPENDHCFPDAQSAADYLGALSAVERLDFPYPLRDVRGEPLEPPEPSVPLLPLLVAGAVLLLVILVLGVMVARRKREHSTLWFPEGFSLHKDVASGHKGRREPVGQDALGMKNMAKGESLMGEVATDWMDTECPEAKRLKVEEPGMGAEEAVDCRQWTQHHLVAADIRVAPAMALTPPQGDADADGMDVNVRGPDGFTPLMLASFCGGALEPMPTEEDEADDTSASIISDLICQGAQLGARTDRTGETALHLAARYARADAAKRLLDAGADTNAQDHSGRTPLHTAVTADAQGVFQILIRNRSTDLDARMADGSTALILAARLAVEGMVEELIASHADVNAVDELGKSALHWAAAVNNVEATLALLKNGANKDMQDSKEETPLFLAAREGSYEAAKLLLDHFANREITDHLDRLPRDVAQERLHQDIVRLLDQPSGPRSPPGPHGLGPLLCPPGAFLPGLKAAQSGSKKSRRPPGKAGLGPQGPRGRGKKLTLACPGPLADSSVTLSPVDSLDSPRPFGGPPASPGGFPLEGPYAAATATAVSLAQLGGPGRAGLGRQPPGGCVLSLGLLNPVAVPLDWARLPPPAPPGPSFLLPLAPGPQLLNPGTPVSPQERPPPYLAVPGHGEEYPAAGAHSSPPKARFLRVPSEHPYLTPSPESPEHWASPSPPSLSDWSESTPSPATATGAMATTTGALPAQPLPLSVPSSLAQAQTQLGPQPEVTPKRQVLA
Chain of Neurogenic locus notch homolog protein 2 (Homo sapiens) (Q04721 whole entry, looked up, canonical isoform): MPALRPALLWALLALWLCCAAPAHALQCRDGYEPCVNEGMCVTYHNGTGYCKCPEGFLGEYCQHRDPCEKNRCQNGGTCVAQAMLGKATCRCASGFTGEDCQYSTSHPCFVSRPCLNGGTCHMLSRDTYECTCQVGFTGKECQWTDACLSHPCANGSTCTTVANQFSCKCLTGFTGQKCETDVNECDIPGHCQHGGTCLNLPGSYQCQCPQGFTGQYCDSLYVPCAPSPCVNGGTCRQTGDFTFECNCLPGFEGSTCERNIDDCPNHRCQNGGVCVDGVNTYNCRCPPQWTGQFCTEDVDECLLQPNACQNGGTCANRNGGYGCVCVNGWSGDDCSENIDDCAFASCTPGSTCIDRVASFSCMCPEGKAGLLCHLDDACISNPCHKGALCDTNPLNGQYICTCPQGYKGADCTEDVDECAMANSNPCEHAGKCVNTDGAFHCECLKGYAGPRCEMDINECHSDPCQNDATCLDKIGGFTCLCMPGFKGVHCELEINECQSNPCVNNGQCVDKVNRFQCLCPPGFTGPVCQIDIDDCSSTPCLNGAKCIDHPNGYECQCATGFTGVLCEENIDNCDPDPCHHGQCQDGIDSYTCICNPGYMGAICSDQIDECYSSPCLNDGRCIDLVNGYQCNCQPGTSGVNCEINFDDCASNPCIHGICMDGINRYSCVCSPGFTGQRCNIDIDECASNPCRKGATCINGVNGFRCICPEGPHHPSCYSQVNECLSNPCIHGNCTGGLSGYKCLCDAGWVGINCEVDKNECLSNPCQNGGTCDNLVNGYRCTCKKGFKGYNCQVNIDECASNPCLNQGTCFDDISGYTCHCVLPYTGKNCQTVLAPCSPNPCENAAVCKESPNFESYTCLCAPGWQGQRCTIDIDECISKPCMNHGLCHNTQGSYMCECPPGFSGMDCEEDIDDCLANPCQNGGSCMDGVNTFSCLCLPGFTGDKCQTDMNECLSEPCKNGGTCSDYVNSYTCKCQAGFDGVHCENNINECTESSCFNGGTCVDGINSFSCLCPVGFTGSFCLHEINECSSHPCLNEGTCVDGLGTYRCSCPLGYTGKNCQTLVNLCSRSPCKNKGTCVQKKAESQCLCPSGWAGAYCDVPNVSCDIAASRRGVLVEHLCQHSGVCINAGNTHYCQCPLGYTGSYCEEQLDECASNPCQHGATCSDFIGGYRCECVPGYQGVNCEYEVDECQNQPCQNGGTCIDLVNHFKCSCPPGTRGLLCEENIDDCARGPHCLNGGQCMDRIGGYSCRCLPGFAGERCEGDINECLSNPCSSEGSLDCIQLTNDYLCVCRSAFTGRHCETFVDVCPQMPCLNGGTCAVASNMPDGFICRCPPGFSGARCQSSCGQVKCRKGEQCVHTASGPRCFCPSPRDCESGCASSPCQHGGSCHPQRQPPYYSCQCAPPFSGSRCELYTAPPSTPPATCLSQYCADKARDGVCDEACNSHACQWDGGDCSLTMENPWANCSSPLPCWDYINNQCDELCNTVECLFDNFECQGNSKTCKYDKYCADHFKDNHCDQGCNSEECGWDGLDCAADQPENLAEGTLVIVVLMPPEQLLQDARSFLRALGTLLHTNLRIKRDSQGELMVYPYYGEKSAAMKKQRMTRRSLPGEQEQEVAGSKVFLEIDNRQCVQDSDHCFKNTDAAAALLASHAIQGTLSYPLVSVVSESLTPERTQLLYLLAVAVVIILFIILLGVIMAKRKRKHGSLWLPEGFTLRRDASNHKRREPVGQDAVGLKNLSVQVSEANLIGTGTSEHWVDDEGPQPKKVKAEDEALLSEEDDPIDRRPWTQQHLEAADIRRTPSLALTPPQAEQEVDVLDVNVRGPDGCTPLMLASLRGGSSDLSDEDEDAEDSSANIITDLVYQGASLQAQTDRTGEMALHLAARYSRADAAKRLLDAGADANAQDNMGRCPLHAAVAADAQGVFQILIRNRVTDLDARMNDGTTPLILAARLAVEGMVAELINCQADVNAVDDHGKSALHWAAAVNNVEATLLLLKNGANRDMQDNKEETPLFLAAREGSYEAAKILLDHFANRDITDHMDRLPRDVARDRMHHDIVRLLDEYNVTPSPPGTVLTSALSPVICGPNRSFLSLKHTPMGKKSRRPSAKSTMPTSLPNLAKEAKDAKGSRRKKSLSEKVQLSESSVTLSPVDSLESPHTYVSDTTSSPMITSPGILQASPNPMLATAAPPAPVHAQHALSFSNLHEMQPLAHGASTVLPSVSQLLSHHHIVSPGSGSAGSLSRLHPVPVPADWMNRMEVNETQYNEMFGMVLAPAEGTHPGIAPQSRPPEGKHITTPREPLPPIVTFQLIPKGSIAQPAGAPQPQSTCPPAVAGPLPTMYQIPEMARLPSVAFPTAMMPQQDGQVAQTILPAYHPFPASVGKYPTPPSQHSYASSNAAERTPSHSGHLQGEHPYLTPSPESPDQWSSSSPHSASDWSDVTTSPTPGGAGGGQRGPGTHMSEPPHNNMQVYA

In the case of `C=CCC(OC(C)=O)[C@@H]1[C@@H](N(Cc2ccc(-c3ccccc3)cc2)C(=O)Cc2ccc(OC)cc2)c2cc(OCCCO)ccc2N1C(=O)c1ccc2ccccc2c1` (stereo not given in full), the composite z-score in experiment [1] was -0.286; in [2], 1.09; in experiment [3], -0.0486; in [4] it was 0.269; in [5], -0.238; in experiment [6] it was -0.157. In addition, the composite z-score in [7] is -0.659; in [9] it was 0.544; in [10], -0.283; in [11] it was 0.238; in experiment [15], 0.622; in experiment [17], -0.154. The composite z-score in [18] is 0.138; in [19], 0.0678; in experiment [20], -0.17. In addition, the z-score in experiment [8] was -0.808 (inactive); in experiment [12], -0.675 (inactive); in experiment [13], 0.121 (inactive); in experiment [14], -0.193 (inactive); in experiment [16] it was -0.584 (inactive).
On to `CCOC(=O)C[C@H]1[C@H](OC(=O)c2cc3ccccc3oc2=O)[C@@H](NC(=O)Cc2ccc(OC)cc2)c2cc(OCCCO)ccc2N1C(=O)Cc1ccc(OC)cc1`, for which the composite z-score in [1] was -0.545; in experiment [2], 0.58; in experiment [3] it was -0.125; in experiment [4], 0.527; in experiment [5], 0.791; in experiment [6], 0.185. Further, the composite z-score in experiment [7] is 0.507; in experiment [9], 1.43; in experiment [10] it was -0.179; in experiment [11] it was 0.638; in experiment [15] it was 1.65; in experiment [17], -0.058. Further, the composite z-score in experiment [18] was 0.534; in [19], 0.91; in [20], -0.0313. For the same compound, the z-score in [8] was -1.39 (inactive); in [12], -0.903 (inactive); in [13] it was -1.04 (inactive); in [14], -1.79 (inactive); in experiment [16], 1.52 (inactive).
Take `COC(=O)[C@H](Cc1ccccc1)N1CC(C)(OC)O[C@@H](Cc2ccccc2)[C@H]1/C=C/C1CC1` (stereo not given in full): the composite z-score is 0.016 in [1]; 0.12 in [2]; -0.073 in [3]; -0.194 in experiment [4]; 0.144 in experiment [5]; 0.0246 in experiment [6]. In addition, the composite z-score in [7] is 0.484; in experiment [9] it was -0.205; in experiment [10] it was -0.331; in [11], 0.38; in [15] it was 0.638; in experiment [17], -0.124. Moreover, the results for the composite z-score in experiment [18], in experiment [19] and in [20] were -0.305, -0.68 and -0.15, respectively. Besides, the z-score in experiment [8] is -0.218 (inactive); in experiment [12] it was 0.0394 (inactive); in experiment [13], -2.37 (inactive); in experiment [14] it was -0.184 (inactive); in experiment [16], -0.0718 (inactive).
As to `CCCNC(=O)[C@@]1(Sc2ccc(C)cc2)CC(=O)N(Cc2cc(C(F)(F)F)cc(C(F)(F)F)c2)[C@@H]1c1ccc(CO)cc1`, the composite z-score in [1] is 0.708; in [2], -0.332; in [3], -0.0363; in experiment [4], 0.0551; in experiment [5], -0.608; in [6], -0.78. Besides, the composite z-score was 0.791 in experiment [7]; -0.486 in experiment [9]; -0.236 in experiment [10]; 0.805 in [11]; 1.8 in experiment [15]; -0.122 in [17]. Moreover, the composite z-score in experiment [18] is -1.13; in experiment [19], -0.542; in [20], -0.165. Also, the z-score in experiment [8] was 0.621 (inactive); in [12] it was -0.0276 (inactive); in experiment [13] it was -1.16 (inactive); in [14] it was -0.835 (inactive); in experiment [16], -0.212 (inactive).
As to `CN1C(=O)C2C(C1=O)C1C=C(CCCO)C2C(C2CC2)N1C` (stereo not given), the composite z-score in [1] is 0.227; in [2], -0.144; in experiment [3], 0.078; in experiment [4], 0.333; in [5], 0.196; in experiment [6], 0.496. The composite z-score in experiment [7] is 0.625; in experiment [9], -0.196; in experiment [10], -0.385; in [11], 0.74; in experiment [15], 2.52; in [17] it was -0.0812. The figures for the composite z-score in experiment [18], in experiment [19] and in experiment [20] were -0.21, -0.312 and -0.0922, respectively. The z-score was -0.818 (inactive) in experiment [8]; -1.39 (inactive) in [12]; -0.339 (inactive) in experiment [13]; -0.517 (inactive) in experiment [14]; -0.797 (inactive) in experiment [16].
In the case of `CCCCC(=C=CC[C@H](O)c1cccc(OCCO)c1)C[C@H](O)c1cc(Cl)cc(Cl)c1O`, the composite z-score in experiment [1] was -0.288; in experiment [2] it was -0.027; in [3], -0.0376; in experiment [4], 0.526; in [5], -0.107; in experiment [6], 0.665. For the same compound, the composite z-score is 0.616 in experiment [7]; 0.137 in [9]; -0.197 in experiment [10]; 1.53 in experiment [11]; 1.81 in experiment [15]; 0.206 in [17]. The composite z-score in experiment [18] was 0.999; in experiment [19] it was 0.883; in experiment [20] it was -0.112. Besides, the z-score in [8] is -1.64 (inactive); in experiment [12], 0.59 (inactive); in [13] it was -1.71 (inactive); in experiment [14], 0.102 (inactive); in [16], 0.206 (inactive).
As for `C=CCNC(=O)[C@H]1[C@@H]2C(=O)O[C@@H](c3ccccc3)[C@@H](c3ccccc3)N2[C@@H](c2ccc(OCCO)cc2)[C@]12C(=O)N(C(=O)OCCOC)c1ccc(C#CCC(C(=O)OC)C(=O)OC)cc12`, the composite z-score in experiment [1] was 1.55; in experiment [2], 0.948; in [3], 0.18; in [4], 1.1; in experiment [5], 0.881; in experiment [6], 1.63. The composite z-score in experiment [7] came out at 1.19; in experiment [9] it was 0.725; in experiment [10] it was 1.58; in experiment [11], 1.54; in [15], 3.45; in [17] it was 0.771. Moreover, the results for the composite z-score in experiment [18], in experiment [19] and in experiment [20] were 1.42, 1.08 and 0.315, respectively. Moreover, the z-score in experiment [8] is 0.9 (inactive); in [12] it was 2.06 (inactive); in experiment [13], 1.07 (inactive); in experiment [14], 6.82 (inactive); in experiment [16], -0.0319 (inactive).
Turning to `COc1ccc([Si](C)(C)[C@@H]2[C@@H](CC(=O)N3CCC[C@H]3CO)O[C@]3(C(=O)N(Cc4cccc(N5C(=O)c6cccc7cccc5c67)c4)c4ccccc43)[C@H]2C)cc1`, the composite z-score is -0.401 in experiment [1]; 0.342 in experiment [2]; -0.0666 in [3]; 0.219 in experiment [4]; -0.321 in experiment [5]; 1.22 in experiment [6]. The composite z-score is 1.06 in experiment [7]; 0.019 in experiment [9]; -0.0618 in experiment [10]; 1.34 in [11]; 1.48 in experiment [15]; -0.0757 in experiment [17]. For the same compound, the results for the composite z-score in experiment [18], in [19] and in experiment [20] were 0.641, 0.368 and -0.115, respectively. For the same compound, the z-score in [8] was -1.01 (inactive); in experiment [12], -0.702 (inactive); in experiment [13] it was -0.487 (inactive); in [14], -0.158 (inactive); in experiment [16] it was 1.55 (inactive).
For the compound `Cc1ccc(S[C@]2(C(=O)NC3CC3)CC(=O)N(C3Cc4ccccc4C3)[C@@H]2c2ccc(CO)cc2I)cc1`, the composite z-score is 0.851 in experiment [1]; -0.1 in [2]; -0.133 in experiment [3]; -0.0222 in experiment [4]; -0.603 in [5]; 0.996 in experiment [6]. In addition, the composite z-score in experiment [7] is 0.381; in [9] it was -0.228; in experiment [10] it was -0.286; in experiment [11] it was 0.198; in [15] it was 1.67; in experiment [17] it was -0.0771. Also, the composite z-score is -0.992 in [18], -0.847 in experiment [19] and -0.269 in experiment [20]. Moreover, the z-score was -2.24 (inactive) in experiment [8]; -0.192 (inactive) in experiment [12]; -2.85 (inactive) in experiment [13]; 3.27 (inactive) in [14]; 0.844 (inactive) in experiment [16].
